PubChem BioAssay (NCI)
About 83,000 compounds went through this panel and 20% of them were active in at least one assay; those are over-represented in the sample as a whole.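 48-hour exposure, single concentration, 96-well plates; percent growth endpoint where 0 means no net growth. Active: below 10.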 A number with no mark means an inactive call. Active and inactive are the calls of the source.

How the values were obtained:
Test in all cases: NCI-60 one-dose screen, 48 h (100 = growth as untreated, 0 = no growth, -100 = all killed)
Conditions in all cases: 10 µM unless noted
[1] = test system: DU-145 prostate
[2] = test system: K-562 leukemia
[3] = test system: MALME-3M melanoma
[4] = test system: MDA-MB-231 breast
[5] = test system: RXF 393 renal
[6] = test system: SF-268 CNS
[7] = test system: SF-295 CNS
[8] = test system: SF-539 CNS
[9] = test system: UACC-257 melanoma
[10] = test system: M14 melanoma

NS(=O)(=O)c1ccc(C(=O)N/N=C(\CS(=O)(=O)c2ccccc2)c2cc3cc(Br)ccc3o2)cc1
growth [1]: 101%
growth [2]: 106%
growth [3]: 90.5%
growth [4]: 73.7%
growth [5]: 74.7%
growth [6]: 73.3%
growth [7]: 101%
growth [8]: 80.6%
growth [9]: 94.8%
growth [10]: 111%

ONc1nc(NO)c2[nH]cnc2n1
growth [1]: 74.6%
growth [2]: 23%
growth [3]: 90.8%
growth [4]: 77.4%
growth [5]: 86.1%
growth [6]: 58.8%
growth [7]: 91%
growth [8]: 103%
growth [9]: 105%
growth [10]: 76.7%

COC(=O)c1c2c(c(C)[n+]([O-])c1C)C(=O)C=C(NCc1ccc(F)c(Cl)c1)C2=O
growth [1]: -99% (active)
growth [2]: -7.41% (active)
growth [3]: -98.3% (active)
growth [4]: -25.6% (active)
growth [5]: -41.1% (active)
growth [6]: -9.98% (active)
growth [7]: -97.5% (active)
growth [8]: -89.7% (active)
growth [9]: -82.8% (active)
growth [10]: -88.4% (active)

CCN1CCN(c2ccc(Nc3ncc4ccc5ncn(C(C)C)c5c4n3)nc2)CC1
growth [1]: -22.7% (active)
growth [2]: 9.12% (active)
growth [3]: -34% (active)
growth [4]: 0.653% (active)
growth [5]: -85.4% (active)
growth [6]: -34.2% (active)
growth [7]: -17.8% (active)
growth [8]: -75.8% (active)
growth [9]: 0.866% (active)
growth [10]: -23.8% (active)

CCCCCCCCCCCCCCn1c2ccccc2c2c3c(c4c5cc(OC)ccc5oc4c21)C(=O)NC3=O
growth [1]: 111%
growth [2]: 111%
growth [3]: 115%
growth [4]: 111%
growth [5]: 122%
growth [6]: 99.8%
growth [7]: 104%
growth [8]: 97%
growth [9]: 102%
growth [10]: 101%

O=C(COc1cccc(/C=C2\COc3ccccc3C2=O)c1)c1ccccc1
growth [1]: 101%
growth [2]: 17.1%
growth [3]: 90%
growth [4]: 83.8%
growth [5]: 69.5%
growth [6]: 88.7%
growth [7]: 115%
growth [8]: 90.4%
growth [9]: 72.9%
growth [10]: 60.9%

COc1ccc(NC(=O)c2ccc3c(c2)nc(-c2ccc(Cl)cc2)n3-c2cc(C(C)(C)C)[nH]n2)cc1
growth [1]: 90.2%
growth [2]: 86%
growth [3]: 91.1%
growth [4]: 95.4%
growth [5]: 79.1%
growth [6]: 76.2%
growth [7]: 67.8%
growth [8]: 87.6%
growth [9]: 96.4%
growth [10]: 82.3%

O=C(c1cnn2c1NC(c1ccc(F)cc1)C2)N1CCCCC1 (stereo not given)
growth [1]: 103%
growth [2]: 103%
growth [3]: 97.7%
growth [4]: 106%
growth [5]: 111%
growth [6]: 96.7%
growth [7]: 103%
growth [8]: 97.8%
growth [9]: 96.3%
growth [10]: 101%

Cc1nc2cc(Nc3nc(N4CCCCC4)nc(N4CCOCC4)n3)ccc2n1Cc1ccccc1
growth [1]: 5.36% (active)
growth [2]: 84.3%
growth [3]: -3.76% (active)
growth [4]: 9.6% (active)
growth [5]: -5.84% (active)
growth [6]: 69%
growth [7]: 78.9%
growth [8]: 81.6%
growth [9]: 60.4%
growth [10]: 48.4%

CCOC(=O)c1cnn(CC(O)c2ccc(F)cc2)c1NC(=O)Nc1ccccc1F (stereo not given)
growth [1]: 102%
growth [2]: 97.5%
growth [3]: 93.3%
growth [4]: 91.2%
growth [5]: 108%
growth [6]: 99%
growth [7]: 91.6%
growth [8]: 95.1%
growth [9]: 107%
growth [10]: 93%

Cn1c(=O)c(S(=O)(=O)c2ccccc2)cc2ccc3c(cnn3-c3ccc(Cl)cc3)c21
growth [1]: 82.9%
growth [2]: 91.6%
growth [3]: 85.1%
growth [4]: 75.7%
growth [5]: 55.8%
growth [6]: 80.6%
growth [7]: 90.2%
growth [8]: 45%
growth [9]: 83.4%
growth [10]: 83.7%

COc1cc(C2=NN(c3ccc(S(N)(=O)=O)cc3)C(c3ccc(Cl)cc3)C2)cc(OC)c1OC (stereo not given)
growth [1]: 65.9%
growth [2]: 18.7%
growth [3]: 85.7%
growth [4]: 43.7%
growth [5]: 34.8%
growth [6]: 48.2%
growth [7]: 25%
growth [8]: 69.1%
growth [9]: 57.5%
growth [10]: 45.7%

Cc1ccccc1-n1nnc(C(=O)Nc2nc(-c3ccccc3)c(-c3ccccc3)s2)c1C
growth [1]: 87.6% [50 µM]
growth [2]: 53.5% [50 µM]
growth [3]: 80% [50 µM]
growth [4]: 85.3% [50 µM]
growth [5]: 69% [50 µM]
growth [6]: 69.6% [50 µM]
growth [7]: 80.6% [50 µM]
growth [8]: 77.1% [50 µM]
growth [9]: 61.5% [50 µM]
growth [10]: 78.7% [50 µM]

Cc1nc2cc(Nc3nc(Nc4ccc(F)cc4)nc(N4CCN(C)CC4)n3)ccc2n1Cc1ccccc1
growth [1]: 16.7%
growth [2]: 0.387% (active)
growth [3]: -83.4% (active)
growth [4]: -73.3% (active)
growth [5]: -82.7% (active)
growth [6]: 14.6%
growth [7]: -62.5% (active)
growth [8]: -95.9% (active)
growth [9]: -83.7% (active)
growth [10]: -73% (active)

CCC(C)[C@H]1O[C@]2(CC[C@@H]1C)C[C@@H]1C[C@@H](C/C=C(\C)[C@@H](OC3C[C@H](OC)C(O[C@H]4C[C@H](OC)[C@@H](O)[C@H](C)O4)[C@H](C)O3)[C@@H](C)/C=C/C=C3\CO[C@@H]4[C@H](O)C(C)=C[C@@H](C(=O)O1)[C@]34O)O2 (stereo not given in full)
growth [1]: 22.1%
growth [2]: 14.1%
growth [3]: 0.803% (active)
growth [4]: -15.6% (active)
growth [5]: -23.1% (active)
growth [6]: 25.1%
growth [7]: -36.7% (active)
growth [8]: -15.4% (active)
growth [9]: 47.3%
growth [10]: -73.1% (active)

COc1cc2nc(N3CCC[C@H](NC4=CC(=O)c5ccccc5C4=O)C3)nc(N)c2cc1OC
growth [1]: -54.1% (active)
growth [2]: -48.4% (active)
growth [3]: -81.3% (active)
growth [4]: -86.8% (active)
growth [5]: -76.7% (active)
growth [6]: -52.3% (active)
growth [7]: -96.8% (active)
growth [8]: -100% (active)
growth [9]: 97.7%
growth [10]: 96.2%

COc1ccc(-n2ncc3c4nc(OC)c(S(=O)(=O)c5ccccc5)cc4ccc32)cc1
growth [1]: 73%
growth [2]: 119%
growth [3]: 56.9%
growth [4]: 75.6%
growth [5]: 35.1%
growth [6]: 50.9%
growth [7]: 84%
growth [8]: 30.7%
growth [9]: 76.9%
growth [10]: 85%

CCN(CC)CCCNc1ccc(C)c2sc3ccccc3c(=O)c12
growth [1]: 43.2%
growth [2]: -7.56% (active)
growth [3]: -61.7% (active)
growth [4]: -12.1% (active)
growth [5]: 1.02% (active)
growth [6]: 48.1%
growth [7]: 32.5%
growth [8]: 51.5%
growth [9]: -61.3% (active)
growth [10]: -64.8% (active)

CCCCOC(=O)C1OC(Oc2ccc3c(C)cc(=O)oc3c2)[C@@H](OC(C)=O)C(OC(C)=O)C1OC(C)=O (stereo not given in full)
growth [1]: 104%
growth [2]: 106%
growth [3]: 89.1%
growth [4]: 104%
growth [5]: 106%
growth [6]: 97.4%
growth [7]: 96.1%
growth [8]: 96%
growth [9]: 93.9%
growth [10]: 93.9%

Nc1cc(Br)c(-c2nnc(CCC(=O)c3nc4ccccc4[nH]3)o2)c(Br)c1
growth [1]: 103%
growth [2]: 27%
growth [3]: 58.7%
growth [4]: 76.7%
growth [5]: 92.6%
growth [6]: 88.2%
growth [7]: 66.3%
growth [8]: 93.9%
growth [9]: 90.7%
growth [10]: 79.8%

COc1c(O)c2c3c(c1OC)-c1ccccc1CC3N(S(=O)(=O)c1ccc(C)cc1)CC2 (stereo not given)
growth [1]: 36.5%
growth [2]: 23%
growth [3]: 58.6%
growth [4]: 52.7%
growth [5]: 58.6%
growth [6]: 55.1%
growth [7]: 85.2%
growth [8]: 41.2%
growth [9]: 54.7%
growth [10]: 31.2%

COc1cc(Cn2cc(F)c(=O)[nH]c2=O)cc(OC)c1
growth [1]: 114% [50 µM]
growth [2]: 95.6% [50 µM]
growth [3]: 108% [50 µM]
growth [4]: 95.7% [50 µM]
growth [5]: 99.5% [50 µM]
growth [6]: 96.1% [50 µM]
growth [7]: 101% [50 µM]
growth [8]: 101% [50 µM]
growth [9]: 110% [50 µM]
growth [10]: 100% [50 µM]

Cc1c(NCC(=O)Nc2nc3ccccc3[nH]2)c(=O)n(-c2ccccc2)n1C
growth [1]: 112%
growth [2]: 101%
growth [3]: 98.4%
growth [4]: 99.3%
growth [5]: 102%
growth [6]: 103%
growth [7]: 109%
growth [8]: 97.7%
growth [9]: 94.4%
growth [10]: 105%

C=C(C)CCCC(C)CC#N (stereo not given)
growth [1]: 105%
growth [2]: 105%
growth [3]: 88%
growth [4]: 115%
growth [5]: 105%
growth [6]: 94.6%
growth [7]: 94.3%
growth [8]: 95.6%
growth [9]: 104%
growth [10]: 96.5%

Cc1cc(Cl)c2c(Cl)ccc(Cl)c2n1
growth [1]: 112%
growth [2]: 97.6%
growth [3]: 105%
growth [4]: 119%
growth [5]: 118%
growth [6]: 99.1%
growth [7]: 96.9%
growth [8]: 97.5%
growth [9]: 102%
growth [10]: 101%

O=c1oc2ccccc2cc1-c1csc(N=Nc2c(O)[nH]c3ccc(Cl)cc23)n1
growth [1]: 108%
growth [2]: 98.7%
growth [3]: 105%
growth [4]: 102%
growth [5]: 129%
growth [6]: 98.4%
growth [7]: 98.6%
growth [8]: 94.5%
growth [9]: 80.1%
growth [10]: 111%
